In PubChem BioAssay (NCATS):
Records with an inconclusive call do not appear. Entries that show only a call come without a potency. Active and inactive are the calls of the source. The call rests on the fitted dose curve; in most records, active means well fitted cell-killing curve with a large enough effect in the repeat runs; inconclusive means weak or mixed curves, or effect the other way; inactive means flat fitted curve, though single readings scatter.

Assay: qHTS assay for small molecule antagonists of the retinoid-related orphan receptor gamma (ROR-gamma) signaling pathway - cell viability counter screen (AID 720652);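 further: compound exposure lasted 16 hr before ATP read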
Conditions: RORgamma reporter cell line viability counter screen; series mostly up to 92.2 µM
Source text: National Center for Advancing Translational Sciences [NCATS]
NIH Chemical Genomics Center [NCGC]
National Institutes of Environmental Health Sciences [NIEHS]
National Toxicology Program [NTP]
Nuclear steroid hormone receptors are involved in many biological processes including inflammatory responses, cell proliferation, and apoptosis. Environmental factors or compounds disrupting these nuclear receptor pathways and gene expression may promote susceptibility to immunotoxicants and autoimmune diseases. One important group of these expression factors are the retinoid-related orphan receptors. To assess compounds that may interfere with the retinoid-related orphan receptor gamma (ROR-gamma) transcription factor, a cell-based luciferase assay was used.
The CHO cell-based assay utilizes a TET-inducible ROR expression factor and ROR response element-LUC reporter gene. Reporter activity was induced using doxycycline and measured after 16hr incubation. Luminescence was read using Viewlux (PerkinElmer), where a decrease in reporter activity would show a decrease in luminescence. The cytotoxicity of the compounds against ROR response-Luc reporter gene cell line was quantified by measuring the intracellular ATP content.
1,000 cells in 4 uL/well were dispensed into white wall/solid bottom 1536-well plates using a Multidrop Combi (Thermo Scientific) dispenser. Following incubation at 37 C and 5% CO2 for 5 hr, 23 nL compound or DMSO vehicle were transferred by a pin tool, then the plates were treated with 1 ul doxycycline to induce reporter gene activity. After 16 hr incubation at 37 C and 5% CO2, 5 uL/well of CellTiter-Glo reagent (Promega) was then added to each plate using a Flying Reagent Dispenser and incubated at room temperature for 30 min. The luminescence intensity was quantified on a ViewLux plate reader (PerkinElmer).

SMILES	Potency
CC1CCC2CC1C2(C)C (stereo not given)	inactive
O=[N+]([O-])c1cccc(C(F)(F)F)c1	inactive
Nc1cccc2c(=O)[nH][nH]c(=O)c12	inactive
C=C(C)C(=O)OCC(C)O (stereo not given)	inactive
CCCCCCC(=O)O	inactive
C=CC(=O)NC(C)C	inactive
CCCCC(C=O)CC (stereo not given)	inactive
ClC/C=C/CCl	inactive
O=CNc1ccccc1	inactive
CCC(=O)/C=C/C1C(C)=CCCC1(C)C (stereo not given)	inactive
C=C(C)C(=O)OCCCCCC	inactive
CC(=O)OC(C)C	inactive
CC(C)Cc1nccs1	inactive
CCCCOCCOCCSC#N	inactive
C=CC(=O)OCCCC	inactive
CCCOCC(C)OCC(C)O (stereo not given)	inactive
FC(F)(F)c1cccc(Cl)c1	inactive
C=CCOC(=O)COCCC(C)C	inactive
CC(=O)OCc1ccco1	inactive
CO[Si](CCCNCCC[Si](OC)(OC)OC)(OC)OC	inactive

SMILES	Potency
Cc1cc(C)c(N)cc1C	inactive
CCOc1cccc(N)c1	inactive
Cc1cccc2cccnc12	inactive
O=[N+]([O-])c1ccc(Cl)cc1Cl	inactive
CC1(N)CCC(C(C)(C)N)CC1 (stereo not given)	inactive
C=C(C)C(=O)OC	inactive
Cc1ccc(Br)cc1	inactive
O=C(O)c1cccc([N+](=O)[O-])c1	inactive
Nc1ccccc1S(=O)(=O)O	inactive
OC/C(Br)=C(\Br)CO	inactive
C=C(C)C(=O)OCC(C)C	inactive
CCC1CO1 (stereo not given)	inactive
Cc1cccc([N+](=O)[O-])c1C(=O)O	inactive
COc1ccc(OC)cc1	inactive
CCc1ccccc1	inactive
Cc1cccc(C)c1	inactive
CC(C)=CCC/C(C)=C/C=O	inactive
O=Cc1ccc(Cl)cc1	inactive
Cc1ccccc1C#N	inactive
C(=C/c1ccccc1)/c1ccccc1	inactive
